Data as given in ChEMBL document CHEMBL2218924, “A broad activity screen in support of a chemogenomic map for kinase signalling research and drug discovery” (Biochem J, 2013).

Key:
[1] = target: Focal adhesion kinase 1 (Homo sapiens) (UniProt Q05397); conditions: at 10 µM
[2] = target: Fibroblast growth factor receptor 1 (Homo sapiens) (UniProt P11362); conditions: at 1 µM
[3] = target: Fibroblast growth factor receptor 1 (Homo sapiens) (UniProt P11362); conditions: at 10 µM
[4] = target: Fibroblast growth factor receptor 2 (Homo sapiens) (UniProt P21802); conditions: at 1 µM
Sequence of Fibroblast growth factor receptor 2 (Homo sapiens) (P21802 22-821 limits assumed): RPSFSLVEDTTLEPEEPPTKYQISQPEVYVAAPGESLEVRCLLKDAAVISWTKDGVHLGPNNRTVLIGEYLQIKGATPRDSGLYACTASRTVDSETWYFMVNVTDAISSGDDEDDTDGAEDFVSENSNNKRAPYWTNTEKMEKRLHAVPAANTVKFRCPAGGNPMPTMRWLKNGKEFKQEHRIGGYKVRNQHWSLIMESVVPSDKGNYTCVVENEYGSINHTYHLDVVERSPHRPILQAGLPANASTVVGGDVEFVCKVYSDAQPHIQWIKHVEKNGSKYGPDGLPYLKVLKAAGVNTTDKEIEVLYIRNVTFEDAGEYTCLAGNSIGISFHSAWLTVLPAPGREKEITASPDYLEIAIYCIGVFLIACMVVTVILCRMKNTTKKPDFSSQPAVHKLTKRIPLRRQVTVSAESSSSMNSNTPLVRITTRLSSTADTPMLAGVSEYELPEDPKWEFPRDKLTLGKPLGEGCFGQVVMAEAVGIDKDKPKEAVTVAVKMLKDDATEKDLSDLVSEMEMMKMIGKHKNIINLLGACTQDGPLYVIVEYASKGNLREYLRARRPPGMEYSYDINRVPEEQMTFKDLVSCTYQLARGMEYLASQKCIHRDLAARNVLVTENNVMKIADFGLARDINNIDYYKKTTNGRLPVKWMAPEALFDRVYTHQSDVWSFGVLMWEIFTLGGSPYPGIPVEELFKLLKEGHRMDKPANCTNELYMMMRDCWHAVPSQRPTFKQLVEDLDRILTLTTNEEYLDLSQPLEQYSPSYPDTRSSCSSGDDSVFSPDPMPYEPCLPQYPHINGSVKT

[5] = target: Fibroblast growth factor receptor 2 (Homo sapiens) (UniProt P21802); conditions: at 10 µM
[6] = target: Fibroblast growth factor receptor 3 (Homo sapiens) (UniProt P22607); conditions: at 1 µM
Sequence of Fibroblast growth factor receptor 3 (Homo sapiens) (P22607 23-806 limits assumed): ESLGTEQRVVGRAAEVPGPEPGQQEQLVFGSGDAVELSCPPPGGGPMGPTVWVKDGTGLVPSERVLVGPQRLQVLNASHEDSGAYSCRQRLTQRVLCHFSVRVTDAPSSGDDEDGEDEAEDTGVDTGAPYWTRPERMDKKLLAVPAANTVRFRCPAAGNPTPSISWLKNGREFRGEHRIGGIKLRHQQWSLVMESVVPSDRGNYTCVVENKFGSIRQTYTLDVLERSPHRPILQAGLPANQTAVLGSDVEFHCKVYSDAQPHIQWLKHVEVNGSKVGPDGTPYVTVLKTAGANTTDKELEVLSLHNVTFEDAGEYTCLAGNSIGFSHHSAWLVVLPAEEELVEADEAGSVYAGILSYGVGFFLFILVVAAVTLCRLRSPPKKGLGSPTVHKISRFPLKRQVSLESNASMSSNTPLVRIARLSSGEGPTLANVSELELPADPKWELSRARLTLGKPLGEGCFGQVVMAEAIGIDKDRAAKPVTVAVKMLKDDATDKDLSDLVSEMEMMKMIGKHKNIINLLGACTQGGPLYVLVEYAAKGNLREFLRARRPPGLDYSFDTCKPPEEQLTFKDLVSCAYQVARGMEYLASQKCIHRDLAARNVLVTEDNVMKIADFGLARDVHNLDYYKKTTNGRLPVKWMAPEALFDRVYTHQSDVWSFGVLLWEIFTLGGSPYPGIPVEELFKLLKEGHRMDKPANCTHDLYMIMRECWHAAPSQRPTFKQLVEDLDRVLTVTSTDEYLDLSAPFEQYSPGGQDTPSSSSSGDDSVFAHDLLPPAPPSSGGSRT

[7] = target: Fibroblast growth factor receptor 3 (Homo sapiens) (UniProt P22607); conditions: at 10 µM
[8] = target: Fibroblast growth factor receptor 4 (Homo sapiens) (UniProt P22455); conditions: at 1 µM
Sequence of Fibroblast growth factor receptor 4 (Homo sapiens) (P22455 22-802 limits assumed): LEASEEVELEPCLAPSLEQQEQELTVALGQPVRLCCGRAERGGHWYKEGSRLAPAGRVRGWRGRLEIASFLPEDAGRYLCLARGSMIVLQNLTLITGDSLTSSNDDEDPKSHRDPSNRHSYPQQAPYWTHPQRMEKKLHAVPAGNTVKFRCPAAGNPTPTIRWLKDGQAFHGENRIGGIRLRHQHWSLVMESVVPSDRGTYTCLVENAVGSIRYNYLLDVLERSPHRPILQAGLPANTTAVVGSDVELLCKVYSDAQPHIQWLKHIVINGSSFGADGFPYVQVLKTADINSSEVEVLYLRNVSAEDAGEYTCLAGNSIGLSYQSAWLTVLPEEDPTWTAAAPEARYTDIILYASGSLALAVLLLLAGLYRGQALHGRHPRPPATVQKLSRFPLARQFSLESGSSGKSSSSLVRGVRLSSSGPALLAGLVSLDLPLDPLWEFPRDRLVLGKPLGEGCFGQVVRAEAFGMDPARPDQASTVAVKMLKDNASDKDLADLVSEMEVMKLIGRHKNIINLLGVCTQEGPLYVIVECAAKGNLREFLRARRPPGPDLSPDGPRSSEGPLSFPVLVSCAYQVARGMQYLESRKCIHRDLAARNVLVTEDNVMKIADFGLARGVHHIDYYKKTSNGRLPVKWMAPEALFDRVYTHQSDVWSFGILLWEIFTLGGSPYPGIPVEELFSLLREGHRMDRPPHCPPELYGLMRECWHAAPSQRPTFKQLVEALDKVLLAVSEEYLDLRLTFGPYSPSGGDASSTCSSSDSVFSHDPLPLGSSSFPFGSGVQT

[9] = target: Fibroblast growth factor receptor 4 (Homo sapiens) (UniProt P22455); conditions: at 10 µM
[10] = target: Tyrosine-protein kinase Fer (Homo sapiens) (UniProt P16591); conditions: at 1 µM
Sequence of Tyrosine-protein kinase Fer (Homo sapiens) (P16591 whole entry, looked up): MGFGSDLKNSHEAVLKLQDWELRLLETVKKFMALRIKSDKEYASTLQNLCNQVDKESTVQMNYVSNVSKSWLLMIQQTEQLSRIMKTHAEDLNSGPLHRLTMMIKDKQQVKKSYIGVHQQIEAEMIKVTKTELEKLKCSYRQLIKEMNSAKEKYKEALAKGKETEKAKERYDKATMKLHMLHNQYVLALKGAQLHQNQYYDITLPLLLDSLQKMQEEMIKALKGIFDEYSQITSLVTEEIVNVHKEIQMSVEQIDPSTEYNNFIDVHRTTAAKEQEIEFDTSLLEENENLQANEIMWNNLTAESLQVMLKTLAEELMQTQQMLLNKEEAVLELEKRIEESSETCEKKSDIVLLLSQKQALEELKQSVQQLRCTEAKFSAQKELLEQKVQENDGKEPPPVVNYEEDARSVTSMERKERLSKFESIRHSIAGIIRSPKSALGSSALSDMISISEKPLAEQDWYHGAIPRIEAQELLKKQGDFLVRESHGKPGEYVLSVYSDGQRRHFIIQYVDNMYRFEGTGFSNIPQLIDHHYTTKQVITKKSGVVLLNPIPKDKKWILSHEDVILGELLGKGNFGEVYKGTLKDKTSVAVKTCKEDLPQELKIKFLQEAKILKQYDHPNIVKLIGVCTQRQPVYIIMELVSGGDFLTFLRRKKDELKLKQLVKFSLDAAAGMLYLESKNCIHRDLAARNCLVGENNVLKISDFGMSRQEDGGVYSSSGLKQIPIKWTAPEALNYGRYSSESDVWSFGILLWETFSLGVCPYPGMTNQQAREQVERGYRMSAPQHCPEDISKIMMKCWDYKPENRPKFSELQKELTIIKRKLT

Sequence of Focal adhesion kinase 1 (Homo sapiens) (Q05397 2-1052 limits assumed): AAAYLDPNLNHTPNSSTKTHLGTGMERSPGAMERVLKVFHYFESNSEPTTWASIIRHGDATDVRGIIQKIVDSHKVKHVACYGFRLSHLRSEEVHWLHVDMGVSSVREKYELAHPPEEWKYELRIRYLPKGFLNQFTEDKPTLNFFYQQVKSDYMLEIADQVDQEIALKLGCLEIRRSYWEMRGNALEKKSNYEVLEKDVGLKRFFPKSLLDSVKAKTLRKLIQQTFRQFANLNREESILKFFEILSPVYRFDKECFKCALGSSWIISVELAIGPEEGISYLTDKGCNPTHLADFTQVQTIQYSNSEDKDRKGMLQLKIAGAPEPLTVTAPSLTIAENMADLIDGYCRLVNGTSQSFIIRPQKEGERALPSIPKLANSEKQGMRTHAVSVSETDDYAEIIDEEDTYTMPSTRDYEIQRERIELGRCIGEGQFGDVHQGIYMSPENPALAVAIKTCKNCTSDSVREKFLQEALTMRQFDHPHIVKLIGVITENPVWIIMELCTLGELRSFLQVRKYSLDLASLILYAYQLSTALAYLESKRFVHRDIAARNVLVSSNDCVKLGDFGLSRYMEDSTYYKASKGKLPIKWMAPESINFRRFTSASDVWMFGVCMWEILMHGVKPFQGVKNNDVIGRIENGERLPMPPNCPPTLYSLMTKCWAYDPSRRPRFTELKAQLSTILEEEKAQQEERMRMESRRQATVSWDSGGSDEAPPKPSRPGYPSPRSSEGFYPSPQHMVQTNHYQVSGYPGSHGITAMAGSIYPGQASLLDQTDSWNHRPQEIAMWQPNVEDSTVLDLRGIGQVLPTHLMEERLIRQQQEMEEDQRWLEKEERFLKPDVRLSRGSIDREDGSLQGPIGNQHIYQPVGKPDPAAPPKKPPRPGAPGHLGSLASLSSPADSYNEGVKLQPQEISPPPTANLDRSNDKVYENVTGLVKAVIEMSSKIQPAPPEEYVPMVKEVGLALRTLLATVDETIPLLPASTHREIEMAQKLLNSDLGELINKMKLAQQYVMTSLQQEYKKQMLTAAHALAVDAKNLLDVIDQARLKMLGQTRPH
Sequence of Fibroblast growth factor receptor 1 (Homo sapiens) (P11362 22-822 limits assumed): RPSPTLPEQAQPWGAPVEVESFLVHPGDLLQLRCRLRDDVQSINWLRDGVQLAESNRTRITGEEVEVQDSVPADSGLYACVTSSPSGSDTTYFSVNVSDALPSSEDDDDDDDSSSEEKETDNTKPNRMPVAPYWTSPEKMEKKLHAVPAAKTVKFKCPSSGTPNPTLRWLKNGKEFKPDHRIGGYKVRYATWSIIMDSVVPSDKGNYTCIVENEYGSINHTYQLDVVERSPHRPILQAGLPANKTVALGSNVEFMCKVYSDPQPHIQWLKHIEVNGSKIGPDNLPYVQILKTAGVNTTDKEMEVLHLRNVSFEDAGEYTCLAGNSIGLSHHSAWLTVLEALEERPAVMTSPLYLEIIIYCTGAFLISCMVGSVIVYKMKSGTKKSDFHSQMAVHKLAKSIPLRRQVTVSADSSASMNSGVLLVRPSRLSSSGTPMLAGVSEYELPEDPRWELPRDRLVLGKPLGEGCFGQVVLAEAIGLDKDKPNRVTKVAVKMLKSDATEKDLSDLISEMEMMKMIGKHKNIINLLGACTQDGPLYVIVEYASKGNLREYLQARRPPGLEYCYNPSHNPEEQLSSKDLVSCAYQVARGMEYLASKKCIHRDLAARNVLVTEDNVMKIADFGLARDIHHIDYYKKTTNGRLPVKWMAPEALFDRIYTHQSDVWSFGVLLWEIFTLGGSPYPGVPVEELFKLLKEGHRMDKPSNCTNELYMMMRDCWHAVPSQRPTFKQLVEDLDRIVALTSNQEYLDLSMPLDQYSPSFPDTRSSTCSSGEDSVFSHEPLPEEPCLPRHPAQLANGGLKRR

| SMILES | residual activity [1] | residual activity [2] | residual activity [3] | residual activity [4] | residual activity [5] | residual activity [6] | residual activity [7] | residual activity [8] | residual activity [9] | residual activity [10] |
| --- | --- | --- | --- | --- | --- | --- | --- | --- | --- | --- |
| NC(=O)Nc1sc(-c2ccc(F)cc2)cc1C(N)=O | 9% | 29% | 5% | 50% | 10% | 81% | 15% | 106% | 91% | 83% |
| O=c1cc(N2CCOCC2)oc2c1ccc1ccccc12 | 92% | 109% | 71% | 111% | 101% |  |  |  |  |  |
| NC(=O)c1cccc(-c2cc(Nc3ccc(OC(F)(F)F)cc3)ncn2)c1 | 95% | 96% | 92% |  |  |  |  |  |  |  |
| O=C1NC(=O)c2c1c1c3ccccc3[nH]c1n1cncc21 | 25% | 41% | 9% | 72% | 32% | 76% | 41% | 102% | 80% |  |
| O=C1NC(=O)C(c2c[nH]c3ccccc23)=C1c1c[nH]c2ccccc12 | 44% | 9% | 1% | 37% | 9% | 27% | 4% |  | 71% |  |
| O=C(Nc1ccc(Cl)cc1)c1ccccc1NCc1ccncc1 | 73% | 75% | 10% |  |  |  | 73% |  | 78% | 131% |
| Nc1ncnc2c1cnn2-c1ccccc1 | 95% | 127% | 94% | 96% | 83% | 76% | 83% |  | 97% |  |
| Nc1ncnc2c1c(-c1ccc(Oc3ccccc3)cc1)cn2C1CCCC1 | 46% | 13% | -1% | 37% | 3% | 41% | 7% | 100% | 46% | 100% |
| Oc1cccc(-c2nc(N3CCOCC3)c3oc4ncccc4c3n2)c1 | 50% | 97% | 78% | 122% | 123% |  |  |  | 99% | 119% |
| c1ccc(-c2cnc(Nc3ccc(OCCN4CCCC4)cc3)s2)cc1 | 46% | 59% | 8% | 80% | 28% |  |  |  |  | 111% |
| O=C1NC(=O)C(c2cn(CCCn3ccnc3)c3ccccc23)=C1Nc1ccccc1 | 71% | 77% | 17% | 113% | 57% |  |  |  |  | 102% |
| CCOC(=O)c1c(C)[nH]c(/C=C2\C(=O)Nc3ccccc32)c1C | 89% | 98% | 80% | 83% | 85% |  |  |  |  |  |
| CN(C)S(=O)(=O)c1ccc2c(c1)/C(=C/c1cc3c([nH]1)CCCC3)C(=O)N2 | 8% | 36% | 54% | 51% | 30% |  | 90% | 84% | 87% | 59% |
| O=C1Nc2ccc(Cl)cc2/C1=C/c1cc(Cl)c(O)c(Cl)c1 | 58% | 93% | 53% | 80% | 39% | 96% | 62% |  |  |  |
| Cn1c2ccccc2c2c3c(c4c5ccccc5n(CCC#N)c4c21)CNC3=O | 17% | 7% | 6% | 53% | 46% |  |  | 111% |  | 4% |
| CC(C)c1nn(-c2c(Cl)cccc2Cl)c2nc(Cc3ccc(OCCO)cc3)[nH]c(=O)c12 | 66% | 70% | 27% | 108% | 86% | 104% | 99% |  |  | 100% |

| SMILES | residual activity [1] | residual activity [2] | residual activity [3] | residual activity [4] | residual activity [5] | residual activity [6] | residual activity [7] | residual activity [8] | residual activity [9] | residual activity [10] |
| --- | --- | --- | --- | --- | --- | --- | --- | --- | --- | --- |
| O=C(c1cc2cc(O)ccc2[nH]1)c1cc2cc(O)ccc2[nH]1 | 65% | 40% | 5% | 83% | 24% | 70% | 20% |  |  |  |
| CCCCc1c(-c2ccc(OC)cc2)[nH]c2nccnc12 | 49% | 46% | 46% | 88% | 60% |  | 114% | 109% | 91% | 84% |
| NCCNc1ncc(C(N)=O)c(Nc2cccc(C(F)(F)F)c2)n1 | 7% | 113% | 68% | 100% | 80% |  |  |  |  | 102% |
| O=C(c1ccccc1)c1ccc(N2CCOCC2)cc1O | 85% | 98% | 73% |  |  |  |  | 116% | 95% | 125% |
| COc1cc2nccc(Oc3ccc(NC(=S)NC(=O)c4ccccc4C)cc3)c2cc1OC | 66% | 49% | 8% | 84% | 40% | 90% | 58% |  | 78% | 70% |
| O=C1Cc2c([nH]c3ccc(Br)cc23)-c2ccccc2N1 | 28% | 87% | 32% |  |  | 127% | 87% |  | 96% |  |
| CCN(CC)CCNC(=O)c1c(C)[nH]c(/C=C2\C(=O)Nc3ccc(Cl)cc32)c1C | 4% | 7% | 1% | 14% | 3% | 8% | 1% |  |  | 79% |
| O=C1C(Cl)=C(N2C(=O)CCC2=O)C(=O)c2ccccc21 | 90% | 118% | 94% | 100% | 89% |  |  | 98% | 91% | 87% |
| Cc1cc(C)c(/C=C2\C(=O)Nc3ccccc32)[nH]1 | 9% | 65% | 13% |  |  | 80% | 68% | 124% |  | 100% |
| CC(C)(C)n1nc(Cc2cccc3ccccc23)c2c(N)ncnc21 | 81% | 28% | 2% | 62% | 18% |  |  | 115% | 72% | 104% |
| CCCCc1c(-c2ccc(O)cc2)[nH]c2nccnc12 | 19% | 41% | 11% | 85% | 59% |  |  | 127% | 99% | 86% |
| CC(C)N(CCC(=O)c1ccc2ccccc2c1)Cc1ccccc1 | 85% | 125% |  |  |  |  |  |  |  |  |
| O=c1cc(N2CCNCC2)oc2c(-c3ccccc3)cccc12 | 88% | 105% | 84% |  |  |  |  |  | 67% |  |
| Nc1nccc(-c2c(-c3ccc(F)cc3)ncn2C2CCNCC2)n1 | 71% | 119% | 27% | 113% | 67% | 120% | 83% |  |  |  |
| COc1ccc(Cl)cc1NC(=O)Nc1cc(C)nc2ccccc12 | 64% |  |  |  |  |  |  |  |  |  |
| Cn1sc(=O)n(Cc2ccccc2)c1=O | 61% | 92% | 86% |  |  | 135% | 126% |  |  | 90% |
